Several values for one entry are separate records, joined by “and”; a condition that tells them apart may be missing. Equal values may be shown once. Out of some 5,500 compounds screened, about 2,000 (36%) were called active. Roughly 18% stayed inconclusive and do not appear here. Cut-off read from the data, not from the text of the source: active = normalized growth mostly below about 0.91 (no sharp cut-off); inconclusive = no clear call, values can overlap the other calls; inactive = mostly above about 0.92. The list shows a part of the results.
Experiment: chemical genetic growth profiling, strain panel (AID 1159580);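 note: tested at 20 µM; growth read once vehicle control cultures reached saturation at 30 °C; 1 = growth at the plate median or of vehicle wells; lower values mean less growth of the strain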
Settings: S. cerevisiae deletion strains, growth OD
[1] = locus YMR307W, strain GAS1, active compounds read low
[2] = locus YNL322C, strain KRE1, active compounds read low

Measured: normalized growth

NC(C(=O)N[C@@H]1C(=O)N2C(C(=O)O)=C(Cl)CS[C@H]12)c1ccccc1 (stereo not given in full)
inactive: locus YAL040C, strain CLN3, active compounds read low 0.986 | locus YDR363W, strain ESC2, active compounds read low 1.03 | locus YER002W, strain NOP16, active compounds read low 1 | [1] 0.998 | locus YNL175C, strain NOP13, active compounds read low 1.01 | locus YNL197C, strain WHI3, active compounds read low 0.99 | locus YNL224C, strain SQS1, active compounds read low 1.01 | [2] 1 | locus YOR083W, strain WHI5 (second series), active compounds read low 0.992

CC1=C(C(=O)O)N2C(=O)[C@@H](NC(=O)[C@@H](N)c3ccc(O)cc3)[C@H]2SC1
inactive: locus YAL013W, strain DEP1, active compounds read low 0.993 | locus YAL021C, strain ccr4, active compounds read low 1.02 | locus YAL026C, strain drs2, active compounds read low 1.04 | locus YAL030W, strain snc1, active compounds read low 1.03 | locus YBL061C, strain skt5, active compounds read low 1.03 | locus YBR009C, strain hhf1, active compounds read low 1.03 | locus YBR021W, strain FUR4, active compounds read low 1.01 | locus YBR023C, strain chs3, active compounds read low 1.06 | locus YBR171W, strain sec66, active compounds read low 1.03 | locus YBR229C, strain ROT2, active compounds read low 0.958 | locus YBR231C, strain swc5, active compounds read low 1.04 | locus YBR279W, strain paf1, active compounds read low 1.02 | locus YCL011C, strain gbp2, active compounds read low 1.01 | locus YCL016C, strain dcc1, active compounds read low 1.03 | locus YCL029C, strain bik1, active compounds read low 0.984 | locus YCL061C, strain MRC1, active compounds read low 1.04 | locus YCL069W, strain vba3, active compounds read low 1.03 | locus YCR088W, strain abp1, active compounds read low 1.02 | locus YDL005C, strain med2, active compounds read low 1.03 | locus YDL035C, strain GPR1, active compounds read low 0.956 | locus YDL040C, strain nat1, active compounds read low 1.02 | locus YDL074C, strain BRE1, active compounds read low 1.01 | locus YDL101C, strain DUN1, active compounds read low 0.99 | locus YDL185W, strain tfp1, active compounds read low 0.953 | locus YDL192W, strain arf1, active compounds read low 0.971 | locus YDR001C, strain nth1, active compounds read low 1.04 | locus YDR069C, strain doa4, active compounds read low 1.05 | locus YDR101C, strain arx1, active compounds read low 0.965 | locus YDR137W, strain rgp1, active compounds read low 1.03 | locus YDR150W, strain NUM1, active compounds read low 0.985 | locus YDR159W, strain sac3, active compounds read low 1.04 | locus YDR162C, strain NBP2, active compounds read low 0.967 | locus YDR195W, strain ref2 1 | locus YDR297W, strain sur2, active compounds read low 1.03 | locus YDR318W, strain mcm21, active compounds read low 0.994 | locus YDR334W, strain swr1, active compounds read low 1.03 | locus YDR335W, strain msn5, active compounds read low 1.02 | locus YDR388W, active compounds read low 0.979 | locus YDR392W, strain spt3, active compounds read low 1.05 | locus YDR502C, strain sam2, active compounds read low 0.984 | locus YEL003W, strain gim4, active compounds read low 1.03 | locus YEL037C, strain rad23, active compounds read low 1.03 | locus YEL061C, strain CIN8 (second series), active compounds read low 1.04 | locus YEL061C, strain CIN8, active compounds read low 0.988 | locus YER015W, strain faa2, active compounds read low 1.01 | locus YER016W, strain bim1, active compounds read low 1.02 | locus YER110C, active compounds read low 0.973 | locus YER111C, strain swi4, active compounds read low 1.03 | locus YER155C, strain BEM2 (second series), active compounds read low 1.07 | locus YER155C, strain BEM2, active compounds read low 0.995 | locus YER167W, strain BCK2, active compounds read low 0.995 | locus YFR010W, strain ubp6, active compounds read low 1.06 | locus YGL078C, strain dbp3, active compounds read low 1 | locus YGL086W, strain mad1, active compounds read low 0.982 | locus YGL167C, strain pmr1, active compounds read low 1.03 | locus YGL173C, strain kem1, active compounds read low 1.04 | locus YGL227W, strain vid30, active compounds read low 1.03 | locus YGL240W, strain doc1, active compounds read low 1.03 | locus YGL248W, strain PDE1, active compounds read low 1.01 | locus YGL253W, strain hxk2, active compounds read low 1.02 | locus YGR135W, strain pre9, active compounds read low 1.03 | locus YGR229C, strain SMI1, active compounds read low 0.978 | locus YGR252W, strain gcn5, active compounds read low 0.999 | locus YHR013C, strain ard1, active compounds read low 1.06 | locus YHR027C, strain rpn1, active compounds read low 1.02 | locus YHR030C, strain SLT2, active compounds read low 0.986 and 0.97 | locus YHR079C, strain IRE1 (second series), active compounds read low 0.985 | locus YHR079C, strain IRE1, active compounds read low 0.99 | locus YHR094C, strain hxt1, active compounds read low 0.983 | locus YHR129C, strain ARP1, active compounds read low 0.987 | locus YHR142W, strain chs7, active compounds read low 1.04 | locus YHR200W, strain rpn10, active compounds read low 0.967 | locus YIL066C, strain RNR3, active compounds read low 0.98 | locus YIL073C, strain SPO22, active compounds read low 0.981 | locus YIL125W, strain kgd1, active compounds read low 0.988 | locus YIR030C, strain dcg1, active compounds read low 0.982 | locus YJL092W, strain hpr5, active compounds read low 1.04 | locus YJL095W, strain BCK1 (second series), active compounds read low 1.02 | locus YJL095W, strain BCK1, active compounds read low 1.05 and 0.976 | locus YJL115W, strain asf1, active compounds read low 1.04 | locus YJL129C, strain trk1, active compounds read low 1.04 | locus YJL134W, strain LCB3, active compounds read low 0.983 | locus YJL154C, strain vps35, active compounds read low 1.01 | locus YJL164C, strain tpk1, active compounds read low 1.03 | locus YJL166W, strain qcr8, active compounds read low 1.03 | locus YJL168C, strain set2, active compounds read low 0.982 | locus YJL187C, strain SWE1 (second series), active compounds read low 1 | locus YJR043C, strain POL32, active compounds read low 0.97 | locus YJR066W, strain TOR1, active compounds read low 0.979 | locus YKL009W, strain mrt4, active compounds read low 1.05 | locus YKL068W, active compounds read low 0.978 | locus YKL085W, strain MDH1 (second series), active compounds read low 0.991 | locus YKL085W, strain MDH1, active compounds read low 0.991 | locus YKL160W, strain elf1, active compounds read low 1.02 | locus YKR001C, strain vps1, active compounds read low 0.993 | locus YKR026C, strain gcn3, active compounds read low 0.999 | locus YKR091W, strain srl3, active compounds read low 1.03 | locus YLL001W, strain dnm1, active compounds read low 1.04 | locus YLL026W, active compounds read low 1.03 | locus YLL041C, strain sdh2, active compounds read low 1.03 | locus YLR027C, strain aat2, active compounds read low 1.03 | locus YLR039C, strain RIC1, active compounds read low 0.992 | locus YLR058C, strain SHM2, active compounds read low 0.988 | locus YLR102C, strain apc9, active compounds read low 0.985 | locus YLR113W, strain HOG1, active compounds read low 0.932 | locus YLR221C, strain rsa3, active compounds read low 1.04 | locus YLR258W, strain gsy2, active compounds read low 1.02 | locus YLR262C, strain YPT6 (second series), active compounds read low 1.07 | locus YLR262C, strain YPT6, active compounds read low 0.941 | locus YLR268W, strain sec22, active compounds read low 0.977 | locus YLR320W, strain mms22, active compounds read low 1.03 | locus YLR330W, strain CHS5, active compounds read low 0.988 | locus YLR342W, strain FKS1 (second series), active compounds read low 0.979 | locus YLR342W, strain FKS1, active compounds read low 1.03 | locus YLR357W, strain rsc2, active compounds read low 1.04 | locus YLR370C, strain arc18, active compounds read low 1.02 | locus YLR371W, strain rom2, active compounds read low 0.968 | locus YLR384C, strain iki3, active compounds read low 1.03 | locus YLR418C, strain cdc73, active compounds read low 1.02 | locus YML016C, strain PPZ1, active compounds read low 0.99 | locus YML032C, strain rad52, active compounds read low 0.984 | locus YML120C, strain ndi1, active compounds read low 1.03 | locus YML124C, strain tub3, active compounds read low 0.981 | locus YMR058W, strain fet3, active compounds read low 1 | locus YMR078C, strain ctf18, active compounds read low 0.982 | locus YMR125W, strain sto1, active compounds read low 1.04 | locus YMR129W, active compounds read low 1.03 | locus YMR205C, strain PFK2, active compounds read low 1.03 | locus YMR223W, strain ubp8, active compounds read low 1.01 | locus YMR231W, strain pep5, active compounds read low 1.02 | locus YMR263W, strain SAP30, active compounds read low 0.996 | [1] 0.967 | locus YNL067W, strain RPL9B, active compounds read low 1 | locus YNL071W, strain lat1, active compounds read low 1.02 | locus YNL128W, strain TEP1, active compounds read low 0.983 | locus YNL183C, strain NPR1, active compounds read low 0.929 | locus YNL209W, strain ssb2, active compounds read low 1.01 | locus YNL233W, strain BNI4, active compounds read low 1.02 | locus YNL248C, strain rpa49, active compounds read low 1.04 | locus YNL250W, strain rad50, active compounds read low 0.984 | locus YNL271C, strain bni1, active compounds read low 0.984 | locus YNL298W, strain CLA4, active compounds read low 0.981 | locus YNL307C, strain MCK1, active compounds read low 0.983 | locus YNL322C, strain KRE1 (second series), active compounds read low 1.03 | [2] 0.998 | locus YNR049C, strain mso1, active compounds read low 1.03 | locus YNR052C, strain pop2, active compounds read low 0.982 | locus YOL006C, strain TOP1, active compounds read low 1.1 | locus YOL012C, strain htz1 0.974 | locus YOL147C, strain pex11, active compounds read low 0.994 | locus YOR001W, strain rrp6, active compounds read low 1.06 | locus YOR061W, strain CKA2, active compounds read low 0.968 | locus YOR069W, strain VPS5, active compounds read low 0.987 | locus YOR070C, strain gyp1, active compounds read low 1.02 | locus YOR080W, strain dia2, active compounds read low 1.03 | locus YOR083W, strain WHI5, active compounds read low 1.03 | locus YOR106W, strain vam3, active compounds read low 1.03 | locus YOR136W, strain idh2, active compounds read low 0.978 | locus YOR144C, strain elg1, active compounds read low 0.981 | locus YOR184W, strain ser1, active compounds read low 0.988 | locus YOR231W, strain MKK1, active compounds read low 0.966 | locus YOR265W, strain rbl2, active compounds read low 1.02 | locus YOR270C, strain vph1, active compounds read low 1.04 | locus YOR290C, strain snf2, active compounds read low 1.03 | locus YOR316C, strain cot1, active compounds read low 0.957 | locus YPL051W, strain arl3, active compounds read low 1.04 | locus YPL078C, strain atp4, active compounds read low 1.05 | locus YPL106C, strain sse1, active compounds read low 1.02 | locus YPL240C, strain hsp82, active compounds read low 1.02 | locus YPL241C, strain CIN2, active compounds read low 0.989 | locus YPL256C, strain CLN2, active compounds read low 0.976 | locus YPR119W, strain clb2, active compounds read low 0.972 | locus YPR141C, strain kar3, active compounds read low 0.958 | locus YPR163C, strain tif3, active compounds read low 0.981 | locus YPR167C, strain met16, active compounds read low 0.989 | strain wtn01, active compounds read low 0.987

Source: PubChem BioAssay AID1159580 (chemical genetic matrix, 2015)
